Data: PubChem BioAssay AID1117293 (Broad Institute, 2014)
Potency and affinity values are given separately. Results filed as inconclusive are left out. Entries that show only a call come without a potency. Active and inactive are the calls of the source.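 The calls were made as follows: active = cytotoxic in every repeat run, with fitted half-maximal concentration at most twice the top tested dose; inconclusive = runs disagree, or flat partial drop, or poor curve fit; inactive = inactive in every run.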

test: HEK293T cell cytotoxicity, dose response, cytotoxicity control, CellTiter-Glo luminescence, dry powder, set 20 (AID 1117293); conditions: HEK293T viability, CellTiter-Glo ATP luminescence, 72 h; series mostly up to 26 µM

SMILES | outcome
COc1ccc(S(=O)(=O)Nc2cc(C(F)(F)F)ccc2N2CCCCC2)cc1 | inactive
NC(=NCCc1c[nH]c2ccccc12)NS(=O)(=O)c1cc(F)ccc1F | inactive
CC(=O)N1CCN(C(=O)C2(NC(=O)Nc3ccc(F)cc3)CCCCC2)CC1 | inactive
COc1ccc(C(=O)Nc2ccccc2N2CCCCC2)cc1S(=O)(=O)O | inactive
CC(=O)N1CCN(C(=O)C2(NC(=O)Nc3ccc(C(C)C)cc3)CCCCC2)CC1 | inactive
Cc1ccc(NC(=O)NC2(C(=O)N3CCNCC3)CCCCC2)cc1 | inactive
Cc1ccc(NC(=O)NC2(C(=O)N3CCN(c4ccccc4)CC3)CCCCC2)cc1 | inactive
CC(=O)N1CCN(C(=O)C(C)(C)NC(=O)Nc2ccc(C)cc2)CC1 | inactive
CC(=O)N1CCN(C(=O)C2(NC(=O)Nc3ccc(C)cc3)CC2)CC1 | inactive
CC(=O)N1CCN(C(=O)C2(NC(=O)Nc3ccc(F)cc3)CCCC2)CC1 | inactive
O=S(=O)(O)c1ccc(N2N=C(c3ccccc3)CC2c2ccccc2)cc1 (centres undefined) | inactive
Cn1cnc(S(=O)(=O)Nc2cc(C(F)(F)F)ccc2N2CCCCC2)c1 | inactive
CC(=O)N1CCN(C(=O)C2(NC(=O)Nc3ccc(C(F)(F)F)cc3)CCCC2)CC1 | inactive
COc1ccc(C(=O)Nc2cccc(C(F)(F)F)c2)cc1S(=O)(=O)O | inactive
COc1ccc(C(=O)Nc2cc(C(F)(F)F)ccc2N2CCCC2)cc1S(=O)(=O)O | inactive
CC(=O)N1CCN(C(=O)C2(NC(=O)Nc3ccccc3F)CCCCC2)CC1 | inactive
COc1ccc(C(=O)O)cc1S(=O)(=O)Nc1cc(C(F)(F)F)ccc1N(C)C | inactive
O=S(=O)(Nc1cc(C(F)(F)F)ccc1N1CCCCC1)c1ccc(Cl)cc1 | inactive
CC(=O)N1CCN(C(=O)C2(NC(=O)Nc3ccc(C(C)C)cc3)CCCC2)CC1 | inactive
CC(=O)N1CCN(C(=O)C2(NC(=O)Nc3ccc(C(F)(F)F)cc3)CCCCC2)CC1 | inactive
CC(=O)N1CCN(C(=O)C2(NC(=O)NC(C)(C)C)CCCCC2)CC1 | inactive
O=C(Nc1cc(C(F)(F)F)ccc1N1CCCCC1)c1ccc(S(=O)(=O)O)cc1 | inactive
COc1cccc(NC(=O)NC2(C(=O)N3CCN(C(C)=O)CC3)CCCCC2)c1 | inactive
COc1ccc(C(=O)O)cc1S(=O)(=O)Nc1cc(C(F)(F)F)ccc1N1CCOCC1 | inactive
